For 40 molecules, inhibition results are on record in ChEMBL document CHEMBL3433997, “St. Jude Leishmania screening dataset” (2016).

This test deals with Solute carrier family 2, facilitated glucose transporter member 1 (Homo sapiens) (UniProt P11166). Description: ST_JUDE_LEISH: Cytotoxicity at 2uM final concentration against transgenic Leishmania Mexicana promastigotes LmGLUT1 that are glucose transport deficient and complemented with the human glucose transporter GLUT1. Activity is measured by DNA content using SYBR green in vitro. It is filed as functional.
Chain of Solute carrier family 2, facilitated glucose transporter member 1 (Homo sapiens) (P11166 whole entry): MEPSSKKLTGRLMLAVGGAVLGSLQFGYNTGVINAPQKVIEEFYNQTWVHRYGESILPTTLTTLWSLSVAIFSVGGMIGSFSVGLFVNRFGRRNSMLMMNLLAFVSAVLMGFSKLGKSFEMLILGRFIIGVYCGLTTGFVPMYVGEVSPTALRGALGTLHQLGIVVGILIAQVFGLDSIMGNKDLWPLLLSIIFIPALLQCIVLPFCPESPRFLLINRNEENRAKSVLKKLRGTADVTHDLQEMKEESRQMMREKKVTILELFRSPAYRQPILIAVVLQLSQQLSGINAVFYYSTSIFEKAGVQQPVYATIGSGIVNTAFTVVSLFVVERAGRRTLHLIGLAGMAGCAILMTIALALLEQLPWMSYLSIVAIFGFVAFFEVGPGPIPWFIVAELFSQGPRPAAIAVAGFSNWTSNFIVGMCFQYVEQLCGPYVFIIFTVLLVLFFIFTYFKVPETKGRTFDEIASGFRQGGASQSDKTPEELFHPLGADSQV
As to `Brc1cccc(Nc2nccc(Nc3ccc(Oc4ccccc4)cc3)n2)c1`, the inhibition (as a rule, the change of the read-out against control, counted positive when it falls) was determined as 6.01%.

With `Nc1ccc2c(N)c3ccccc3nc2c1`, the inhibition was 0.33%.

`c1ccc2c(CNCCCCCCNCc3c(OCC4CC4)ccc4ccccc34)c(OCC3CC3)ccc2c1`: the inhibition was determined as 51.5%.

Take `CCN(CC)CCn1c(=N)n(CC(O)c2ccc(Cl)c(Cl)c2)c2ccccc21` (stereo not given): the inhibition worked out at 7.87%.

For `COC(=O)CCCOc1cc(Cc2cnc(N)nc2N)cc(OC)c1OC`, the inhibition turned out to be 7.51%.

In the case of `O=C(NCCCCCN1CCC(c2c[nH]c3ccccc23)CC1)Nc1ccc(Cl)cc1Cl`, the inhibition came out at 2.57%.

Regarding `COc1ccc(CC(=O)Nc2ccc(Nc3nc(C)cc(N(C)C)n3)cc2)cc1`, the inhibition was determined as 10.3%.

Turning to `COC(=O)c1cc(C(=O)CN(Cc2ccccc2)C(C)C)ccc1O`, the inhibition is 4.78%.

Take `CCCn1cc2c(ccc3nc(N)nc(N)c32)n1`: the inhibition was 0.63%.

In the case of `CCCCCOc1ccc(N2C(N)=NC(N)=NC2(C)C)cc1`, the inhibition was 2.39%.

With `CC(c1cccc(S(=O)(=O)NCc2cccc(C(F)(F)F)c2)c1)N1CCC(N2CCCCC2)CC1` (stereo not given), the inhibition came out at 6.15%.

As to `CC[C@H](C)CNC(=O)c1ccnc(-c2cccc(CN(C)C3CCN(C)CC3)c2)c1`, the inhibition was found to be 1.42%.

`OCCN1CCN(c2ccc(Nc3ccnc4cc5ccccc5cc34)cc2)CC1`: the inhibition stood at 28.2%.

`COc1ccc(CC(=O)NC2CCN(c3ccnc4cc(Cl)ccc34)C2)cc1` (stereo not given): the inhibition is -0.54%.

In the case of `COc1cc(Cc2cnc(N)nc2N)cc(OCCNC(=O)OCc2ccccc2)c1OC`, the inhibition is -1.11%.

Consider `CCN(CC)CCCC(C)N=c1cc(C=Cc2ccc([N+](=O)[O-])cc2)[nH]c2ccc(OC)cc12` (stereo not given), for which the inhibition is 2.45%.

Turning to `COc1ccc(NS(=O)(=O)c2ccccc2Br)cc1N1CCN(C)CC1`, the inhibition amounted to 0.24%.

Consider `CN(C)Cc1ccc(-c2cc3c(Nc4ccc(OCc5cccc(F)c5)c(Cl)c4)ncnc3s2)[nH]1`, for which the inhibition came out at 2.15%.

As to `O=S(=O)(Nc1ccc(CCN2CCC(N3CCCCC3)CC2)cc1)c1cccc2cccnc12`, the inhibition worked out at 3.76%.

In the case of `Cc1ccc2sc(N(CCCn3ccnc3)C(=O)c3ccco3)nc2c1C`, the inhibition was determined as 0.64%.

Regarding `CCCCCCN1CCC(NCc2ccc(Cl)cc2)CC1`, the inhibition is 7.59%.

With `C=CCc1cc(Cc2cnc(N)nc2N)c2ccc(C)nc2c1O`, the inhibition came to 2.17%.

As to `O=S(=O)(Nc1cccc(CCN2CCC(N3CCCCC3)CC2)c1)c1cccc2ccccc12`, the inhibition turned out to be 4.59%.

Regarding `CCN(CC)CCN(Cc1ccc(-c2ccc(C(F)(F)F)cc2)cc1)C(=O)Cn1nc(-c2ccc(C(F)(F)F)cc2)ccc1=O`, the inhibition is 1.46%.

As for `COc1ccc2[nH]c(C)cc(=NN=Cc3ccccc3F)c2c1`, the inhibition was -0.29%.

For the molecule `CC1CCCN(S(=O)(=O)c2cc(Br)cc3c2N(C(=O)C2CC2)CC3)C1` (stereo not given), the inhibition is 2.64%.

`CN1CCCN(Cc2cccc(-c3cccc(NS(=O)(=O)c4cccc5cccnc45)c3)c2)CC1`: the inhibition was determined as 10.4%.

Consider `O=C(NC1CCCCN(Cc2ccccc2O)C1)c1cccc(Cl)c1` (stereo not given), for which the inhibition is 1.27%.

Take `O=S(=O)(NCCN1CCCC1)c1ccc(-c2ccc(CNC3Cc4ccccc4C3)cc2)cc1`: the inhibition was found to be 2.13%.

As to `Cc1ccc2[nH]c(-c3ccccc3N)cc2c1`, the inhibition is 3.92%.

On to `COc1ccc(-c2cccc(NC(=O)c3cccs3)c2)cc1CN1CCCN(C)CC1`, for which the inhibition stood at 0.38%.

Take `NS(=O)(=O)CCc1cccc(Nc2nccc(-c3c(-c4cccc(NC(=O)c5c(F)cccc5F)c4)nn4ccccc34)n2)c1`: the inhibition came out at 4.25%.

Turning to `O=C(/C=C/c1ccc(Cl)cc1)NCCCCCN1CCCN(C(=O)Nc2ccc(Cl)c(C(F)(F)F)c2)CC1`, the inhibition is 1.83%.

Turning to `Nc1nccc(-c2ccc3c(/C=C/c4ccccc4)cnc(N)c3c2)n1`, the inhibition stood at 18.2%.

As for `N=c1n(CCN2CCCCC2)c2ccccc2n1CC(=O)c1cccc([N+](=O)[O-])c1`, the inhibition was 2.8%.

As for `Fc1ccc2[nH]c(-c3cccc(-c4ccc(CN5CCC(CCN6CCCCC6)CC5)cc4)c3)nc2c1`, the inhibition was -0.64%.

As for `Cc1nc(N)nc(N)c1OCc1ccc(Cl)c(Cl)c1`, the inhibition worked out at 0.66%.

On to `COc1cc(-n2c(CN3CCCC3)nc3cc(-c4ccc(Cl)cc4)sc3c2=O)ccc1OCCN1CCCC1`, for which the inhibition was determined as 2.99%.

Turning to `N#Cc1ccc2c(c1)CN(C1CCC(NC(=O)/C=C/c3cc(C(F)(F)F)cc(C(F)(F)F)c3)CC1)CCC2` (stereo not given), the inhibition amounted to 1.63%.

For `CN(C)Cc1ccc(-c2ccc3ccnc(N)c3c2)cc1`, the inhibition was 3.2%.
